About 3,300 (8.5%) of roughly 39,000 compounds were called active. This is one part of a sample in which actives are shown more often than they occur.

The values below come from the antibiotic and cytotoxicity screens of Wong et al. (2023).

The subject of this test is HepG2. As to the kind of experiment: cytotoxicity call (relative viability < 0.9). Particulars: 10 µM.
For the compound `Cc1ccc(S[C@]2(C(=O)NCCCN(C)C)CC(=O)N(Cc3ccccc3C(F)(F)F)[C@@H]2c2ccc(CO)cc2)cc1`, the cytotoxicity call is “inactive”. For the compound `C[C@@H]1CN([C@@H](C)CO)C(=O)c2cc(NS(=O)(=O)c3ccccc3)ccc2O[C@@H](C)CCCCO[C@@H]1CN(C)Cc1ccccc1`, the cytotoxicity call was “inactive”. For the compound `Cc1noc(C)c1NC(=O)N[C@@H]1C=C[C@@H](CC(=O)N2CCN(C)CC2)O[C@H]1CO`, the cytotoxicity call was “inactive”. For the compound `CN(C)CC(=O)N[C@H]1CC[C@@H](CCNC(=O)C2CCC2)O[C@H]1CO`, the cytotoxicity call was “inactive”. Next, `O=C(Cc1ccccn1)NCC[C@H]1CC[C@@H](NC(=O)CN2CCOCC2)[C@H](CO)O1`: “inactive”; `C[C@H]1CN([C@@H](C)CO)C(=O)c2cc(NC(=O)Cc3ccccc3)ccc2O[C@@H]1CN(C)Cc1ccc(Oc2ccccc2)cc1`: “active”; `C[C@H](CO)N1C[C@H](C)[C@@H](CN(C)S(=O)(=O)c2ccc(F)cc2)Oc2ccc(NS(=O)(=O)c3cn(C)cn3)cc2C1=O`: “inactive”.

For `C[C@@H](N)c1nc2c(s1)CCCC2`, the cytotoxicity call is “inactive”. As to `CC(C)NCCCn1c(Sc2cc3c(cc2I)OCO3)nc2c(N)ncnc21`, the cytotoxicity call was “active”. For `CN1C(=O)c2cc(NC(=O)c3cscn3)ccc2OC[C@@H]2O[C@H](CC(=O)N3CCOCC3)CC[C@H]21` the value was “inactive”; for `C[C@H](CO)N1C[C@H](C)[C@@H](CN(C)S(=O)(=O)c2ccccc2)Oc2ccc(NC(=O)CCC(F)(F)F)cc2CC1=O`, “inactive”; for `C[C@@H]1CN([C@H](C)CO)C(=O)Cc2cc(NC(=O)Nc3ccc(C(F)(F)F)cc3)ccc2O[C@@H]1CN(C)Cc1ccc(C(=O)Nc2ccccc2N)cc1`, “active”.

Turning to `C[C@H](CO)N1C[C@H](C)[C@@H](CN(C)Cc2ccc(Cl)c(Cl)c2)Oc2ccc(NC(=O)Nc3ccc(F)cc3)cc2CC1=O`, the cytotoxicity call was “active”.

As to `Cc1noc(C)c1NC(=O)Nc1ccc2c(c1)CC(=O)N([C@@H](C)CO)C[C@H](C)[C@@H](CN(C)Cc1ccc(Oc3ccccc3)cc1)O2`, the cytotoxicity call is “inactive”. For `COc1ccc(NC(=O)N(C)C[C@@H]2OCCCC[C@H](C)Oc3ccc(NC(=O)c4ccccc4)cc3C(=O)N([C@H](C)CO)C[C@H]2C)cc1` the value was “inactive”; for `C[C@@H]1CCCCO[C@H](CN(C)C(=O)CCC(F)(F)F)[C@H](C)CN([C@H](C)CO)C(=O)c2cc(NS(=O)(=O)c3ccc(Cl)cc3)ccc2O1`, “inactive”; for `C[C@H]1CN([C@@H](C)CO)C(=O)c2cccc(NS(=O)(=O)c3cccs3)c2O[C@H]1CN(C)Cc1ccc(Oc2ccccc2)cc1`, “inactive”.

In the case of `C[C@@H]1CN([C@@H](C)CO)C(=O)Cc2cc(NS(=O)(=O)c3ccc(Cl)cc3)ccc2O[C@@H]1CN(C)Cc1ccc(C(F)(F)F)cc1`, the cytotoxicity call is “active”. For `C[C@@H]1CN([C@H](C)CO)C(=O)c2cc(NC(=O)c3ccccc3)ccc2O[C@@H](C)CCCCO[C@@H]1CN(C)C(=O)Nc1cccc2ccccc12` the value was “inactive”; for `CC(C)NC(=O)N(C)C[C@@H]1Oc2cc(-c3ccccc3F)ccc2S(=O)(=O)N([C@H](C)CO)C[C@@H]1C`, “inactive”. Turning to `CCc1nc(N)nc(N)c1-c1ccc(Cl)cc1`, the cytotoxicity call was “active”. In the case of `CCN1CCN(CC(=O)Nc2ccc(-c3cccc4c(=O)cc(N5CCOCC5)oc34)c3sc4ccccc4c23)CC1`, the cytotoxicity call was “active”. With `C[C@H]1CCCCO[C@@H](CN(C)C(=O)Nc2ccc(F)cc2)[C@@H](C)CN([C@@H](C)CO)C(=O)c2cc(NS(=O)(=O)c3ccccc3)ccc2O1`, the cytotoxicity call is “inactive”. Next, `C[C@@H]1CN([C@@H](C)CO)C(=O)c2cc(NS(=O)(=O)c3ccc(Cl)cc3)ccc2O[C@@H](C)CCCCO[C@@H]1CN(C)Cc1ccc2c(c1)OCO2`: “inactive”; `CS(=O)(=O)Nc1ccc2c(c1)C(=O)NC2=O`: “inactive”; `COc1ccc(S(=O)(=O)Nc2cccc3c2O[C@H](CN(C)Cc2ccc(Cl)c(Cl)c2)[C@@H](C)CN([C@@H](C)CO)C3=O)cc1`: “inactive”. For `N[C@H](c1ccc2c(c1)OCCO2)c1ccco1` the value was “inactive”. As to `CCCNC(=O)Nc1ccc2c(c1)C(=O)N(C)C[C@@H](OC)[C@@H](C)CN(C(=O)C1CCOCC1)[C@H](C)CO2`, the cytotoxicity call is “inactive”. Next, `Cc1cc(C(=O)Nc2cccc3c2O[C@H](CN(C)S(=O)(=O)c2ccc(Cl)cc2)[C@@H](C)CN([C@@H](C)CO)C3=O)n(C)n1`: “inactive”; `C[C@@H]1CN([C@H](C)CO)C(=O)c2cc(NC(=O)Nc3ccc(C(F)(F)F)cc3)ccc2O[C@H]1CN(C)Cc1ccc(C(=O)Nc2ccccc2N)cc1`: “inactive”; `Cc1noc(C)c1S(=O)(=O)N(C)C[C@@H]1Oc2ccc(NS(C)(=O)=O)cc2C(=O)N([C@@H](C)CO)C[C@@H]1C`: “inactive”.

`CSc1scc(-c2cc(Cl)cc(Cl)c2)c1C#N`: the cytotoxicity call was “inactive”. For `C[C@H]1CN([C@@H](C)CO)C(=O)c2cccc(NC(=O)c3ccncc3)c2O[C@@H]1CN(C)S(=O)(=O)c1cn(C)cn1` the value was “inactive”; for `C[C@H]1CN([C@@H](C)CO)C(=O)c2cc(C#CC3(O)CCCC3)cnc2O[C@H]1CN(C)S(=O)(=O)c1ccc(F)cc1`, “inactive”; for `C[C@@H]1CN([C@@H](C)CO)S(=O)(=O)c2ccc(Br)cc2O[C@H]1CN(C)Cc1ccccc1F`, “inactive”. Regarding `C[C@H]1CN([C@@H](C)CO)C(=O)Cc2cc(NC(=O)Cn3cnnn3)ccc2O[C@@H]1CN(C)Cc1ccc(Cl)c(Cl)c1`, the cytotoxicity call is “inactive”. Consider `C[C@@H]1CN([C@@H](C)CO)C(=O)Cc2cc(NC(=O)Nc3ccccc3)ccc2O[C@H]1CN(C)C(=O)Nc1cccc2ccccc12`, for which the cytotoxicity call is “inactive”. On to `C[C@H](CO)N1C[C@H](C)[C@@H](CN(C)Cc2ccncc2)Oc2cc(C#CC(C)(C)O)ccc2S1(=O)=O`, for which the cytotoxicity call was “inactive”. Regarding `O=C(CN1CCOCC1)NCC[C@@H]1CC[C@@H](NC(=O)c2ccc3c(c2)OCO3)[C@H](CO)O1`, the cytotoxicity call was “inactive”. For the compound `OCc1cncnc1`, the cytotoxicity call is “inactive”. Next, `COc1ccc(/C=C/CN(C/C=C/c2ccc(OC)cc2)CCCCNS(=O)(=O)c2cccc3cnccc23)cc1`: “active”. Next, `Cc1ccc(S(=O)(=O)Nc2ccc3c(c2)C(=O)N([C@H](C)CO)C[C@H](C)[C@@H](CN(C)S(C)(=O)=O)OCCCC[C@@H](C)O3)cc1`: “inactive”. Next, `CCOC(=O)c1cnn2c(=O)cc(C)[nH]c12`: “inactive”; `OC[C@H]1O[C@@H](n2cnc3c(NCc4ccco4)ncnc32)[C@H](O)[C@@H]1O`: “active”; `COc1ccc(NC(=O)N(C)C[C@H]2OCCCC[C@H](C)Oc3ccc(NS(=O)(=O)c4ccc(F)cc4)cc3C(=O)N([C@H](C)CO)C[C@@H]2C)cc1`: “inactive”. Turning to `COCCNCCn1cnc2c1c(=O)[nH]c(=O)n2C`, the cytotoxicity call is “inactive”.

With `C[C@@H]1CN([C@@H](C)CO)C(=O)c2c(c3ccccc3n2C)-c2ccccc2CO[C@@H]1CN(C)CC1CCCCC1`, the cytotoxicity call is “active”. Next, `Cc1cn(Cc2ccccc2)c(=O)[nH]c1=O`: “inactive”; `Cc1ccc(S(=O)(=O)Nc2ccc3c(c2)C(=O)N([C@H](C)CO)C[C@@H](C)[C@@H](CN(C)S(=O)(=O)c2ccc(C)cc2)OCCCC[C@@H](C)O3)cc1`: “inactive”.

In the case of `COc1ccc(CNC(=O)C[C@@H]2CC[C@@H]3[C@@H](COc4ccc(NC(=O)C5CC5)cc4C(=O)N3C)O2)cc1`, the cytotoxicity call is “inactive”.

Regarding `CCNC(=O)[C@@H]1CCCN1C(=O)[C@H](CCCNC(=N)N)NC(=O)[C@H](CC(C)C)NC(=O)[C@@H](COC(C)(C)C)NC(=O)[C@H](Cc1ccc(O)cc1)NC(=O)[C@H](CO)NC(=O)[C@H](Cc1c[nH]c2ccccc12)NC(=O)[C@H](Cc1cnc[nH]1)NC(=O)[C@H]1CCC(=O)N1`, the cytotoxicity call was “inactive”. In the case of `C[C@@H]1O[C@@H](Oc2c(-c3cc(O)c(O)c(O)c3)oc3cc(O)cc(O)c3c2=O)[C@H](O)[C@H](O)[C@H]1O`, the cytotoxicity call is “inactive”.

Turning to `C[C@@H]1CCCCO[C@@H](CN(C)C(=O)NC2CCCCC2)[C@@H](C)CN([C@H](C)CO)C(=O)c2cc(NC(=O)Nc3ccc(C(F)(F)F)cc3)ccc2O1`, the cytotoxicity call is “active”. As to `C[C@@H]1CN([C@H](C)CO)C(=O)Cc2cc(NC(=O)Cn3cnnn3)ccc2O[C@H]1CN(C)Cc1ccccc1`, the cytotoxicity call is “inactive”. For `C[C@@H]1CN([C@@H](C)CO)C(=O)CCCn2nncc2CO[C@H]1CN(C)C(=O)Nc1ccc2c(c1)OCO2` the value was “inactive”.

As for `C[C@@H]1CN([C@@H](C)CO)C(=O)Cc2cc(NS(=O)(=O)c3cccs3)ccc2O[C@H]1CN(C)S(=O)(=O)c1cccs1`, the cytotoxicity call was “inactive”. As for `CCCN(C)C[C@H]1OCCCC[C@H](C)Oc2ccc(NC(=O)c3ccccc3)cc2C(=O)N([C@@H](C)CO)C[C@H]1C`, the cytotoxicity call was “inactive”. Next, `COc1ccc(C#Cc2ccc3c(c2)O[C@H](CN(C)S(=O)(=O)c2ccccc2F)[C@H](C)CN([C@@H](C)CO)S3(=O)=O)cc1`: “inactive”. Take `C[C@@H]1CCCCO[C@H](CN(C)S(=O)(=O)c2ccc(Cl)cc2)[C@H](C)CN([C@H](C)CO)C(=O)c2cc(NS(=O)(=O)c3cccs3)ccc2O1`: the cytotoxicity call is “inactive”.

For `C[C@@H]1CN([C@H](C)CO)C(=O)Cc2cc(NS(=O)(=O)c3cn(C)cn3)ccc2O[C@H]1CN(C)C`, the cytotoxicity call is “inactive”. For `Cc1ccc(S(=O)(=O)N(C)C[C@@H]2Oc3c(NS(=O)(=O)c4ccccc4)cccc3C(=O)N([C@H](C)CO)C[C@@H]2C)cc1` the value was “inactive”; for `COc1ccc2c3c([nH]c2c1)[C@@H](CO)N(CC1CCCCC1)C[C@]13CN(C1)C(=O)Nc1cccc(c1)F`, “inactive”; for `CO[C@@H]1CN(C)C(=O)c2cc(NC(=O)c3cnccn3)ccc2OC[C@@H](C)N(CCC(F)(F)F)C[C@H]1C`, “inactive”. For `C[C@@H]1CCCCO[C@@H](CN(C)C(=O)C2CCCCC2)[C@@H](C)CN([C@@H](C)CO)C(=O)c2cc(NS(=O)(=O)c3ccc(F)cc3)ccc2O1` the value was “inactive”; for `C[C@@H]1CN([C@H](C)CO)S(=O)(=O)c2ccc(C#Cc3ccc(F)cc3)cc2O[C@@H]1CN(C)S(=O)(=O)c1ccc(F)cc1`, “inactive”. Next, `COc1ccc(S(=O)(=O)N(C)C[C@H]2Oc3c(NC(=O)c4ccncc4)cccc3C(=O)N([C@H](C)CO)C[C@@H]2C)cc1`: “inactive”. For `COc1ccc(-c2ccccn2)cc1`, the cytotoxicity call was “inactive”. For `CCCNC(=O)N1C[C@]2(CCN(CC2)S(=O)(=O)c2ccc(cc2)OC)c2c(n(c3cc(ccc23)OC)C)[C@@H]1CO` the value was “active”.
